In PubChem BioAssay AID493087 (The Scripps Research Institute Molecular Screening Center, 2011) one finds activation data, which are given here for 79 compounds.

Out of some 340,000 compounds screened, about 240 (0.071%) were called active. The full list was thinned out, with actives kept by preference. Values without a mark were called inactive.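 Rule for the calls: active = activation above the mean of all tested compounds plus 3 SD, set per screening campaign (cut at about 17% in these data); inactive = the rest.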

Sequence of Insulin-degrading enzyme (Homo sapiens) (P14735 whole entry, looked up): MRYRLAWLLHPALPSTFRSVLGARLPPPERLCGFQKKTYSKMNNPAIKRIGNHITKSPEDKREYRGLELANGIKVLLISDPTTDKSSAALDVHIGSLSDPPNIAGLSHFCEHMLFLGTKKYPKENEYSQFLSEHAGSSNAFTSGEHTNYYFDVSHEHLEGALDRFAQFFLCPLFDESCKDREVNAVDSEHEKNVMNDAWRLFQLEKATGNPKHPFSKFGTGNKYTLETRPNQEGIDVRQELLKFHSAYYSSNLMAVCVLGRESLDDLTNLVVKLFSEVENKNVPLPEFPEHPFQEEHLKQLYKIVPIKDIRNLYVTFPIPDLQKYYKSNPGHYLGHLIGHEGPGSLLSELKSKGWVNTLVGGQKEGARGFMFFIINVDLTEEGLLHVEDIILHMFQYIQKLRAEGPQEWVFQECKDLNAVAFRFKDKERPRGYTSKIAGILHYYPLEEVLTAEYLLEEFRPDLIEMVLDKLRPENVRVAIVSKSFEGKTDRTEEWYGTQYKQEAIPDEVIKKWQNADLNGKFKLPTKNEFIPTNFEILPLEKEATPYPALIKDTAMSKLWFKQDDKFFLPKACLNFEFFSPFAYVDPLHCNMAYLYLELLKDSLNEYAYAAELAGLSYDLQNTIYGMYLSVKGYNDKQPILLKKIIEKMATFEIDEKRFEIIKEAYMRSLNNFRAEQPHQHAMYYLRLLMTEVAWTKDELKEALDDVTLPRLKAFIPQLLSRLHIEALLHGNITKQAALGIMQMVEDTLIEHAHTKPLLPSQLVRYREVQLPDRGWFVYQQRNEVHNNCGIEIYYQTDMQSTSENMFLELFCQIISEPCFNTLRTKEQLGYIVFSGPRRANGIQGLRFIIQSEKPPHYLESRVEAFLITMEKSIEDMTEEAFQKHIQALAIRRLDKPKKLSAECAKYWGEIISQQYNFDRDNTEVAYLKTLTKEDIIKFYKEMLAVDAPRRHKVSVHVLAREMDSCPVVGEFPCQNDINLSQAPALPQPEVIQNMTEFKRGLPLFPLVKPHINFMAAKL

This experiment concerns the target Insulin-degrading enzyme (Homo sapiens) (UniProt P14735). Kind of experiment: enhanced cellular IDE Abeta cleavage – fluorescence polarization, HEK cells, FAbeta-B substrate, primary screen (AID 493087). The note with it: at 5.96 µM, hits give high values, 0% vehicle, 100% cell-free pure enzyme wells. On the technique in general: In fluorescence polarisation assays a small probe gives low polarisation when free and higher when bound to something large.
On to `Cc1ccc(COc2ccc(C(=O)NN)cc2)cc1`, for which the activation was -2.7%.

Consider `CC(C)C(NC(=O)c1c(F)cccc1F)C(=O)NNC(=O)c1ccccc1` (centres undefined), for which the activation is 5.51%.

With `COc1ccc(Cn2cc(CN3CCS(=O)(=O)N(Cc4ccc(-c5cccc(Cl)c5)cc4)C(C)C3=O)nn2)cc1` (centres undefined), the activation was 1.16%.

With `COc1ccc(C2=NOC(C(=O)NCc3ccco3)C2)cc1OC` (centres undefined), the activation is -0.49%.

With `N#Cc1cccc(CN2CCC(=O)N([C@H](CO)c3ccccc3)CC2)c1`, the activation is 2.37%.

On to `COc1cc2c3c(c1)/C(=C1/SC(=S)NC1=O)C(=O)N3C(C)(C)C=C2C`, for which the activation is 3.91%.

As to `O=C(CNC(=O)OCc1ccccc1)Oc1cc2oc(=O)cc(-c3ccccc3)c2cc1Cl`, the activation was 3.87%.

`Oc1ccc2ccc3cccc[n+]3c2c1`: the activation is 26.2% (active).

As to `CC(C#N)(NC(=O)CN1CCN(S(=O)(=O)c2cc(C(F)(F)F)ccc2Cl)CC1)C1CC1` (centres undefined), the activation was 5.5%.

Consider `O=C(NCc1ccncc1)C(=O)NCC1OCCN1S(=O)(=O)c1ccc(Br)cc1` (centres undefined), for which the activation was 1.15%.

In the case of `CCOC(=O)C1(C(F)(F)F)N=C(N(C)C)OC(N(C)C)=N1`, the activation was 8.14%.

For `CCSc1nc(=S)n(CC)c(C)c1C(C)=O`, the activation was -2.33%.

Regarding `Cc1cccc(C(=O)NC(=S)N2CCN(c3ccc([N+](=O)[O-])cc3)CC2)c1`, the activation was 7.97%.

Consider `Cc1ccc(CC(=O)N(C)CC(=O)N(CC(C)C)c2c(N)n(CC(C)C)c(=O)[nH]c2=O)cc1C`, for which the activation is -3.16%.

As for `Cn1c2ccccc2c2cc(/C=C(\NC(=O)c3ccccc3)C(=O)NCC(=O)O)ccc21`, the activation was -43.6%.

`CCCCOc1ccc(NC(=O)CSCC(=O)OCC)cc1`: the activation was 0.69%.

Regarding `COc1ccc(C2C(C#N)=C(N)Oc3n[nH]c(C)c32)cc1CN1CCN(c2ccc(F)cc2)CC1` (centres undefined), the activation was -3.14%.

`NS(=O)(=O)c1ccc(NC(=O)COC(=O)c2c3c(nc4ccccc24)/C(=C\c2ccc4c(c2)OCO4)CCC3)cc1`: the activation was 1.16%.

`O=C(NCCCn1ccnc1)C(=O)NCC1OCCN1S(=O)(=O)c1cc(F)ccc1F` (centres undefined): the activation was 4.73%.

On to `CCCCCCCCCCOC(=O)Cn1c(COc2ccc(C)cc2)[n+](C)c2ccccc21`, for which the activation was 21.7% (active).

In the case of `CSc1ccccc1OCc1cc(C(=O)N2C[C@H]3CC[C@H]2C3)no1`, the activation is 0.59%.

As for `Cc1ccsc1C(=O)NC1CCCCC1C` (centres undefined), the activation was -2.46%.

As for `Cc1ccc(S(=O)(=O)N(C)C)cc1NC(=O)CN1c2cccc3cccc(c23)S1(=O)=O`, the activation is -4.07%.

With `COC(=O)c1ccc(CNC(=O)Cn2cc(C)c(=O)[nH]c2=O)cc1`, the activation was 4.54%.

As for `COc1ccccc1/C=C/C1=NC(=C\N(C)C)/C(=O)O1`, the activation was -5.01%.

In the case of `COC(=O)[C@]1(S(=O)(=O)c2ccccc2)C[C@@H]2ON=C(c3ccc(OC)cc3)[C@@H]2C1`, the activation was -5.33%.

`Cc1ccc(Cl)cc1NC(=O)CN1CCN(S(=O)(=O)N2CCOCC2)CC1`: the activation is 3.41%.

In the case of `CCOC(=O)c1cccc(NC(=O)CN2C(=O)C3CC=CCC3C2=O)c1` (centres undefined), the activation is 1.23%.

With `CCOC(=O)/C=C/CN(C(=O)OC(C)(C)C)S(=O)(=O)N1CC=CC1`, the activation was 34.8% (active).

`Cc1ccccc1OC(=O)Cn1c(C(F)(F)F)nc2ccccc21`: the activation is 3.41%.

As to `Cc1noc(C)c1CSCC(=O)Nc1ccc(Br)cc1Cl`, the activation was 2.79%.

`CCc1nnc(NC(=O)C2CC(=O)N(c3ccc4c(c3)OCCO4)C2)s1` (centres undefined): the activation was 3.02%.

As for `O=C(Nc1nn(Cc2ccccc2F)cc1Br)c1cccs1`, the activation is 2.02%.

Consider `O=C(CSc1nc2nccnc2c(=O)n1Cc1cccs1)Nc1ccccc1F`, for which the activation is -1.39%.

Consider `COC(=O)c1c(C)cc(O)c(C)c1O`, for which the activation was -0.29%.

Turning to `CCN1CCN(c2cc3nc(C)n(Cc4ccccc4)c(=O)c3cc2NC(=O)c2ccccc2F)CC1`, the activation was 2.61%.

Turning to `COc1cccc2sc(N(CCCN(C)C)C(=O)CCS(=O)(=O)c3ccccc3)nc12`, the activation was 5.71%.

For the compound `CN(C)S(=O)(=O)c1ccc(N2CCCC2=O)c([N+](=O)[O-])c1`, the activation is 5.59%.

For the compound `Cc1ccc(NC2CCCN(C(=O)CCC3(C)CC3)C2)cc1C` (centres undefined), the activation was 3.99%.

Take `CC(=O)c1ccc(N2CCN(CC(O)c3ccccc3)CC2)cc1` (centres undefined): the activation is 3.22%.

For the compound `CCC(=O)NNc1cc(=O)c2c(=O)n(C)c(=O)n(C)c2[nH]1`, the activation was 3.85%.

For `CC1CCC(NS(=O)(=O)c2ccc3c(c2)CC(=O)N3)CC1` (centres undefined), the activation was 3.97%.

In the case of `CCN1CCN(C(=O)C2(NC(=O)Nc3cccc(F)c3)CCCCC2)CC1`, the activation was 4.93%.

Turning to `COc1ccc(-n2ncc3c2CC(C)(C)CC3NC(=O)CCc2c(C)nn(C)c2C)cc1` (centres undefined), the activation was 5.01%.

With `COc1ccccc1CC(NC(C)=O)C(=O)NC1CCN(C(=O)Nc2ccccc2Cl)CC1` (centres undefined), the activation was 3.56%.

In the case of `O=C(O)CCn1cc(/C=C/C(=O)c2ccc(Cl)cc2)c(-c2cccc(Br)c2)n1`, the activation is 7.16%.

Take `CN(C(=O)CSc1nnc(C2CC2)n1C)C1CCCc2ccccc21` (centres undefined): the activation is 0.43%.

With `CCN(CC)CCCC(C)n1c2nc(=O)[nH]c(=O)c-2nc2cc(Cl)ccc21` (centres undefined), the activation was 75.3% (active).

For `Cc1noc(C)c1NC(=O)Nc1cccc2c1O[C@H](CN(C)S(=O)(=O)c1c(C)noc1C)[C@@H](C)CN([C@H](C)CO)C2=O`, the activation is -2.65%.

`CCC(C)(C)NC(=O)CN(C(=O)C(=O)Nc1ccc2c(c1)OCCO2)C(C)(C)CC`: the activation is 4.63%.

Turning to `Cc1ccc(CNC(=O)CCCNC(=O)c2ccc(Cl)cc2)n1C`, the activation is 5.76%.

As to `COc1ccc(-c2c(-c3cc(OC)cc(OC)c3)n(C)c3ccc(-c4ccn[nH]4)cc23)cc1`, the activation is 1.2%.

As for `O=S(=O)(Nc1ccc2ccccc2c1)N1CCCCC1`, the activation was 1.85%.

Regarding `Cc1ccc(S(=O)(=O)N(C)CC(=O)NCC(c2ccc(F)cc2)N2CCOCC2)cc1` (centres undefined), the activation is 1.51%.

As to `C#CCOCCOCCOCCNc1nc(N2CCN(C(=O)Cn3cc(CCO)nn3)CC2)nc(N2CCN(C(=O)[C@H](CCCCN)n3cc(CCCC)nn3)CC2)n1`, the activation was 2.74%.

As for `COc1ccc(S(=O)(=O)N2CCN(c3cnccn3)CC2)cc1`, the activation is 0.13%.

Consider `O=C(Nc1ccccc1C(=O)N1CCCCC1)c1ccco1`, for which the activation is 7.42%.

Take `COc1ccc(N2CCN(C(=O)c3ccc(N4CCCCS4(=O)=O)cc3)CC2)cc1`: the activation is 1.3%.

As to `Cc1cccc2c1cnn2C(=O)CCC(=O)NC1CCCCC1`, the activation was 0.37%.

With `Cn1nccc1C(=O)N1CCCC(C(=O)c2ccc(Oc3ccccc3)cc2)C1` (centres undefined), the activation was -8.2%.

Turning to `O=C(O)c1ccc(S(=O)(=O)N2CCC(Cc3ccccc3)CC2)cc1`, the activation was -5.76%.

For the compound `COc1ccc(-c2csc3ncnc(Oc4ccc5c(C)cc(=O)oc5c4)c23)cc1`, the activation is -0.97%.

On to `CC(=O)Nc1ccc(S(=O)(=O)NCC(=O)OCc2cc(=O)oc3ccc4ccccc4c23)cc1`, for which the activation was 3.05%.

`CCn1c(=O)c([N+](=O)[O-])c(NCc2ccc3c(c2)OCO3)c2ccccc21`: the activation is 23.5% (active).

As for `CC(=O)N1c2ccc(S(=O)(=O)N3CCCC(C(=O)Nc4cccc(F)c4)C3)cc2CC1C` (centres undefined), the activation was 5.74%.

For the compound `O=C1c2ccccc2C(=O)N1CCC(c1ccccc1)c1ccco1` (centres undefined), the activation is 7.64%.

`Oc1ccc(C2Nc3cccc4cccc(c34)N2)cc1`: the activation is 19.4% (active).

For `O=S(=O)(c1ccc2ccccc2c1)N1CCN(S(=O)(=O)N2CCOCC2)CC1`, the activation was -4.09%.

As to `CC1CCN(C(=O)C2CCN(S(=O)(=O)N3CCC4(CC3)OCCO4)CC2)CC1`, the activation is 0.48%.

With `COc1ccc(NS(=O)(=O)c2ccc(N3CCN(CCO)CC3)c([N+](=O)[O-])c2)cc1`, the activation is 4.53%.

On to `Cc1cccc(NC(=O)CSc2nnc(CCNC(=O)OC(C)(C)C)o2)c1C`, for which the activation is -0.87%.

In the case of `Cn1c(=O)n(C)c2cc(S(=O)(=O)Nc3ccc(F)cc3)ccc21`, the activation was 4.63%.

In the case of `CCOc1cc(/C=C2\SC(N3CCCC(C)C3)=NC2=O)ccc1O` (centres undefined), the activation is -15.9%.

As to `COc1ccc(C2NC(=O)c3ccccc3N2)cc1` (centres undefined), the activation is 3.47%.

Consider `COc1cccc2sc(N(CCCN(C)C)C(=O)C(c3ccccc3)c3ccccc3)nc12`, for which the activation is 31% (active).

Regarding `CCOc1ccc(N2C(=O)/C(=C/c3ccc(C)o3)N(C)C2=S)cc1`, the activation was 2.68%.

For the compound `COc1cccc(NC(=O)CC(c2ccc(OC(C)C)cc2)c2ccccc2OC)c1` (centres undefined), the activation was 5.55%.

Regarding `O=C1CC(c2ccccc2)C(=O)N2C(=O)CC(c3ccccc3)C(=O)N12` (centres undefined), the activation was 3.82%.

For `Cc1cccc(CCNC(=O)Cn2ncc3c([nH]c4ccc(C)cc43)c2=O)c1`, the activation is 4.1%.
